From PubChem BioAssay (NCI) come the findings set out here.

Compounds without any hit were thinned out: in the full panel of roughly 83,000, 20% have a hit.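 A percent growth of 40 corresponds to 60% growth inhibition; 0 means no net growth; -100 means all cells died. Active threshold: below 10.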 A number with no mark means an inactive call. Activity calls are given as the source filed them.

Some test systems named below: NCI-H23 lung; NCI-H226 lung; NCI-H322M lung; HOP-62 NSCLC; NCI-H460 lung; HOP-92 NSCLC; NCI-H522 lung; A549/ATCC NSCLC; 786-0 renal; COLO 205 colon.
Common to all, as to test: NCI-60 one-dose screen, 48 h (100 = growth as untreated, 0 = no growth, -100 = all killed)
Common to all, as to details: 10 µM unless noted

As for `Nc1ncnc2c1c(C(F)(F)F)cn2[C@@H]1O[C@H](CO)[C@@H](O)[C@H]1O`, the growth in the experiment on NCI-H23 lung is 2.27% (active); in the experiment on NCI-H226 lung, -13.8% (active); with NCI-H322M lung, 19.5%; with HOP-62 NSCLC, -4.3% (active); in the experiment on NCI-H460 lung, 7.65% (active); in the experiment on HOP-92 NSCLC, -12.8% (active). The growth in the experiment on NCI-H522 lung was -14.1% (active); in the experiment with A549/ATCC NSCLC, 10.5%; in the experiment with 786-0 renal it was 13.5%; in the experiment with COLO 205 colon, -42.1% (active).
As to `CCCCCCCCCCCCCCCC(=O)NS(=O)(=O)OC[C@H]1O[C@@H](n2cnc3c(N)ncnc32)[C@H](O)[C@@H]1O`, the growth in the experiment with NCI-H23 lung was -39.5% (active); in the experiment with NCI-H226 lung, -65.1% (active); in the experiment on NCI-H322M lung, -46.2% (active); in the experiment on HOP-62 NSCLC it was -25% (active); in the experiment on NCI-H460 lung it was -10.1% (active); with HOP-92 NSCLC, -65.7% (active). The growth was -33.3% (active) with NCI-H522 lung, 9.49% (active) in the experiment with A549/ATCC NSCLC, -69.6% (active) in the experiment on 786-0 renal and -62.8% (active) in the experiment on COLO 205 colon.
For the compound `COc1ccc(-c2nn(-c3ccc(NC(=O)c4ccc(Cl)c(C(F)(F)F)c4)cc3)cc2-c2ccncc2)cc1Cl`, the growth in the experiment on NCI-H23 lung is 30.2%; with NCI-H226 lung, 70.5%; in the experiment with NCI-H322M lung it was 51.5%; in the experiment with HOP-62 NSCLC it was -24.9% (active); with NCI-H460 lung, 11.3%; with HOP-92 NSCLC, -0.441% (active). Moreover, the growth in the experiment with NCI-H522 lung is 30.6%; in the experiment on A549/ATCC NSCLC, 31%; with 786-0 renal it was -55.7% (active); with COLO 205 colon it was -19% (active).
With `NC(=O)C1=C[C@H]2[C@H]3C=C[C@@]2(O)C(=O)O[C@@H]3O1`, the growth in the experiment with NCI-H23 lung is 67%; with NCI-H226 lung it was 47.6%; in the experiment on NCI-H322M lung, 93.8%; in the experiment with HOP-62 NSCLC it was 82.3%; with NCI-H460 lung, 99.2%; in the experiment with HOP-92 NSCLC, 40.7%. Moreover, the growth with NCI-H522 lung is 63.3%; with A549/ATCC NSCLC it was 80.7%; with 786-0 renal it was 61.4%; in the experiment with COLO 205 colon it was 38.8%.
As for `Cc1nccc2c3ccc(OCc4cn(Cc5ccc(Br)cc5)nn4)cc3n(CCCc3ccccc3)c12`, the growth with NCI-H23 lung was 82.5%; with NCI-H226 lung it was 88.9%; in the experiment with NCI-H322M lung, 85.9%; in the experiment on HOP-62 NSCLC, 62%; in the experiment with NCI-H460 lung, 89.5%; in the experiment with HOP-92 NSCLC it was 77.9%. The growth is 59.4% in the experiment on NCI-H522 lung, 82.6% in the experiment on A549/ATCC NSCLC, 67% with 786-0 renal and 92.4% in the experiment on COLO 205 colon.
For `C#C[C@@]1(O)[C@@H](CO)O[C@@H](n2cc(C(F)(F)F)c3c(N)ncnc32)[C@@H]1O`, the growth with NCI-H23 lung is 2.72% (active); with NCI-H226 lung it was -12.1% (active); in the experiment with NCI-H322M lung, 16%; in the experiment on HOP-62 NSCLC, 7.02% (active); in the experiment on NCI-H460 lung, 2.05% (active); in the experiment on HOP-92 NSCLC, -13.7% (active). Further, the growth in the experiment on NCI-H522 lung was -52.5% (active); with A549/ATCC NSCLC it was -4.98% (active); with 786-0 renal it was 4.52% (active); with COLO 205 colon, -77.1% (active).
For `O=C(NCCNc1nccc(-c2c(-c3cccc(O)c3)nc3sccn23)n1)Nc1cccc(C(F)(F)F)c1`, the growth was 96.2% in the experiment with NCI-H23 lung; 97% in the experiment with NCI-H226 lung; 76.8% with NCI-H322M lung; 83.5% with HOP-62 NSCLC; 80.1% in the experiment on NCI-H460 lung; 54.5% in the experiment on HOP-92 NSCLC. Further, the growth was -5.9% (active) in the experiment with NCI-H522 lung, 39.3% with A549/ATCC NSCLC, 79.4% with 786-0 renal and 53.2% in the experiment on COLO 205 colon.
With `O=C(/C=C/c1ccccc1)Oc1ccc(/C=C/c2cc(OC(=O)/C=C/c3ccccc3)cc(OC(=O)/C=C/c3ccccc3)c2)cc1`, the growth in the experiment on NCI-H23 lung is 102%; with NCI-H226 lung it was 91.4%; with NCI-H322M lung, 90.6%; with HOP-62 NSCLC, 82.9%; in the experiment on NCI-H460 lung, 100%; in the experiment on HOP-92 NSCLC, 95.8%. The growth in the experiment with NCI-H522 lung was 77%; in the experiment on A549/ATCC NSCLC it was 83.9%; in the experiment on 786-0 renal, 102%; with COLO 205 colon, 97.4%.
With `O=c1cc(Cl)[nH]c(=O)[nH]1`, the growth in the experiment on NCI-H23 lung was 98.9%; with NCI-H226 lung, 97.5%; in the experiment with NCI-H322M lung, 98.9%; in the experiment on HOP-62 NSCLC, 83.2%; with NCI-H460 lung, 108%; in the experiment with HOP-92 NSCLC, 98.2%. For the same compound, the growth with NCI-H522 lung was 67.7%; in the experiment on A549/ATCC NSCLC, 79.5%; in the experiment with 786-0 renal, 101%; in the experiment with COLO 205 colon it was 97.5%.
In the case of `CCN(CC)CCC(C(=O)O)(c1ccccc1)c1ccccc1`, the growth in the experiment with NCI-H23 lung was 95.3%; in the experiment with NCI-H226 lung, 106%; with NCI-H322M lung, 103%; in the experiment with HOP-62 NSCLC it was 86.5%; in the experiment on NCI-H460 lung, 105%; in the experiment on HOP-92 NSCLC it was 101%. Besides, the growth is 89.7% in the experiment with NCI-H522 lung, 110% in the experiment on A549/ATCC NSCLC, 96.4% in the experiment on 786-0 renal and 101% with COLO 205 colon.
For the compound `Cc1ccc(Cn2cc(COc3ccc4c5ccnc(C)c5n(CCCc5ccccc5)c4c3)nn2)cc1`, the growth in the experiment on NCI-H23 lung is 84.3%; in the experiment with NCI-H226 lung it was 98.9%; with NCI-H322M lung it was 90.6%; in the experiment on HOP-62 NSCLC it was 87.1%; with NCI-H460 lung, 103%; in the experiment with HOP-92 NSCLC, 68.6%. Moreover, the growth in the experiment with NCI-H522 lung was 66.4%; with A549/ATCC NSCLC it was 94.2%; in the experiment on 786-0 renal, 85.9%; with COLO 205 colon, 92.2%.
As for `Nc1nc2ccc(CNc3ccc(C(=O)NC(CC(=O)O)C(=O)O)cc3)cc2c(=O)[nH]1` (stereo not given), the growth was 31.7% with NCI-H23 lung; 57.4% in the experiment with NCI-H226 lung; 55.7% in the experiment on NCI-H322M lung; 26.5% in the experiment on HOP-62 NSCLC; 24.4% with NCI-H460 lung; 64.1% with HOP-92 NSCLC. Moreover, the growth in the experiment on NCI-H522 lung was -0.0288% (active); with A549/ATCC NSCLC, 11%; in the experiment with 786-0 renal, 7.57% (active); with COLO 205 colon it was 85.4%.
As to `COC1=C(OC)C(=O)C=CC1=O`, the growth was 111% in the experiment with NCI-H23 lung; 107% in the experiment on NCI-H226 lung; 101% in the experiment with NCI-H322M lung; 117% in the experiment on HOP-62 NSCLC; 118% in the experiment on NCI-H460 lung; 110% in the experiment on HOP-92 NSCLC. The growth was 63.7% in the experiment on NCI-H522 lung, 109% in the experiment on A549/ATCC NSCLC, 103% in the experiment with 786-0 renal and 99.8% with COLO 205 colon.
